Among all 290,000 compounds or so, about 3,300 (1.1%) were called active. Cut-off read from the data, not from the text of the source: active = binding response below about 67% or above about 130%; inconclusive = no clear call, values can overlap the other calls; inactive = in between. Many of the other results were omitted from the sample, so actives are more common in it than they were.

For this test, the target named is Mitogen-activated protein kinase kinase kinase 2 (Homo sapiens) (UniProt Q9Y2U5). The test is described as follows: wildtype MEKK2 PB1-MEK5 interaction, increase or decrease – biochemical, multiplex bead flow cytometry, Alexa488-MEK5, primary screen (AID 1531). Particulars: Alexa488-MEK5 binding to MEKK2 WT, at 10 µM, actives lie on both sides. Background: In flow cytometry, cells or beads pass a laser one at a time.
On to `CC1CCC(NC(=O)c2ccc(N3CCCC3=O)cc2)CC1` (stereo unspecified), for which the binding response (% of control) was 105% (inactive). Take `CCCCCCCCCCOC(=O)Cn1c(COc2cccc(OC)c2)[n+](C)c2ccccc21`: the binding response (% of control) is 278% (active). Take `CN(C)CCN(C(=O)C1=COCCO1)c1nc2ccc(Cl)cc2s1`: the binding response (% of control) was 111% (inactive).

Turning to `CCN1C(=O)N[C@@H](CCc2ccccc2)C(C(=O)OC)=C1C`, the binding response (% of control) was 94% (inactive). Turning to `NC(N)=N/N=C/c1ccc(Cl)c([N+](=O)[O-])c1`, the binding response (% of control) is 109% (inactive).

Regarding `Cn1cc(CCC(=O)NC2CC2)c2ccccc21`, the binding response (% of control) is 96% (inactive). For `CCN(CC)CCC(c1cc(OC)c(OC)c(OC)c1)c1c(OC)cc(OC)c2c(-c3ccccc3)cc(=O)oc12` (stereo unspecified), the binding response (% of control) was 90% (inactive). Regarding `Cc1cc(S(=O)(=O)c2cc3ccc(O)c(C)c3oc2=O)ccc1F`, the binding response (% of control) is 102% (inactive).

In the case of `CCn1cc(C(=O)NCC(=O)NC(C)(C)CO)c(=O)c2cc3c(cc21)OCO3`, the binding response (% of control) is 101% (inactive).

For the molecule `Cc1cccc(OCC(=O)NCCCNC(=O)c2ccccn2)c1`, the binding response (% of control) was 98% (inactive). With `CCn1ccnc1CN(C)C(=O)c1ccc2nc(Cc3ccc(OC)cc3)oc2c1`, the binding response (% of control) was 103% (inactive). To `COc1cccc(CN(C)CC(=O)Nc2ccccc2C(=O)Nc2ccccc2)c1` belongs 88% (inactive). In the case of `Cc1cccc(OCC(O)CN2CCN(S(=O)(=O)c3ccc(C)cc3C)CC2)c1` (stereo unspecified), the binding response (% of control) is 95% (inactive). For the molecule `COc1ccc(-c2csc3ncnc(N4CCN(S(=O)(=O)c5ccccc5C#N)CC4)c23)cc1`, the binding response (% of control) was 107% (inactive). Turning to `CCOC(=O)Cc1csc(NC(=O)CSc2ccc(Br)cc2)n1`, the binding response (% of control) is 109% (inactive). Consider `O=C1CCNCCN1[C@H](CO)Cc1ccccc1`, for which the binding response (% of control) was 110% (inactive). As for `O=C(NC1CCN(Cc2ccccc2)CC1)c1ccccc1F`, the binding response (% of control) was 101% (inactive). For the molecule `COc1cccc(NC(=O)NCc2ccc(F)cc2)c1`, the binding response (% of control) was 98% (inactive).

As for `COc1cccc(OCC(=O)NNC(=O)c2cnccn2)c1`, the binding response (% of control) is 2% [inhibitor] (active).

As to `COc1cc(-c2nnc(Cn3cc(C(F)(F)F)ccc3=O)o2)cc(OC)c1OC`, the binding response (% of control) is 3% [inhibitor] (active). To `Cc1ccc(SCC(=O)NNC(=O)c2ccc(S(C)(=O)=O)cc2)cc1` belongs 102% (inactive); to `CN(C)c1nc(Nc2ccc(Cl)c(Cl)c2)nc(N(C)C)n1`, 98% (inactive). Take `Cc1cc(OCC(=O)NCC(O)c2ccccc2)c2c(C)c(C)c(=O)oc2c1` (stereo unspecified): the binding response (% of control) was 100% (inactive).

With `CCOc1ccc(S(=O)(=O)N(CC(=O)O)c2ccccc2)cc1`, the binding response (% of control) was 6% [inhibitor] (active). Consider `COc1ccc(NC(=O)CCC(=O)Nc2cc(OC)c(NC(=O)c3ccco3)cc2OC)c(OC)c1`, for which the binding response (% of control) is 96% (inactive).

Consider `COc1ccc(-c2c(NC(=O)c3ccco3)oc3ccc(Cl)cc3c2=O)cc1`, for which the binding response (% of control) was 104% (inactive). For the molecule `Cc1ccc2c(c1)N(CC(=O)N1CCC(O)CC1)C(=O)CO2`, the binding response (% of control) is 94% (inactive). To `COc1cccc(CNC(=O)Cc2csc(Nc3nc(=S)[nH]c4ccccc34)n2)c1` belongs 90% (inactive). In the case of `CCOc1ccccc1C1CC(c2cccc(NS(C)(=O)=O)c2)=NN1C(=O)c1ccccc1` (stereo unspecified), the binding response (% of control) was 100% (inactive). To `COC(=O)c1c(C)cc(O)c(C)c1O` belongs 104% (inactive); to `O=C(NC1CCN(Cc2ccccc2)CC1)c1cc(Br)c(Br)[nH]1`, 140% (active). `CN(C(=O)CC1C(=O)NCCN1Cc1ccc(F)cc1Cl)C1CCCCC1` (stereo unspecified): the binding response (% of control) was 101% (inactive).

With `CC(=O)N(C)c1ccc(NC(=O)Nc2cccc3ccccc23)cc1`, the binding response (% of control) was 106% (inactive). Take `CCOC(=O)c1ccc(NC(=O)c2c(NCc3ccccc3)[nH]c(=O)[nH]c2=O)cc1`: the binding response (% of control) is 102% (inactive). Take `O=[N+]([O-])c1ccccc1NCc1ccccc1Cl`: the binding response (% of control) was 66% (inactive). Consider `Cc1cc(C)c(NC(=O)C[N+](C)(C)CC(O)COc2cccc3ccccc23)c(C)c1` (stereo unspecified), for which the binding response (% of control) was 149% (active). The same measure for `CCCOc1ccc(Cc2c(O)nc(N)[nH]c2=O)cc1C`: 105% (inactive); for `CC1(C)C=Cc2c(ccc3c2OC[C@@H](c2ccc(O)cc2O)C3)O1`: 107% (inactive). Regarding `CCN(CC)c1ccc(/C=N/NC(=O)CNC(=O)c2cccs2)cc1`, the binding response (% of control) is 92% (inactive). Consider `COC(=O)c1[nH]c2ccc(Br)cc2c1NC(=O)Oc1ccccc1`, for which the binding response (% of control) is 103% (inactive). To `CC(NS(=O)(=O)c1ccc(Br)cc1)C(=O)NCC1CCCO1` (stereo unspecified) belongs 100% (inactive); to `CCOc1cc(C)c(S(=O)(=O)NCc2ccccn2)cc1C`, 102% (inactive); to `Clc1cccc(N=C2NN=C(c3ccc4c(c3)OCCO4)CS2)c1`, 97% (inactive). In the case of `O=C(Nc1c2c(nn1-c1cccc(Cl)c1)CS(=O)(=O)C2)c1cccs1`, the binding response (% of control) is 81% (inactive). For the molecule `CCOC(=O)c1c(-c2ccccc2)csc1NC(=S)NC(=O)c1ccccc1`, the binding response (% of control) is 13% [inhibitor] (active). With `CCCCn1c(SCC(=O)NCCc2ccc(OC)c(OC)c2)nc2c1c(=O)n(C)c(=O)n2C`, the binding response (% of control) was -4% [inhibitor] (active). In the case of `COc1ccc2c(c1)c(C(=O)N/N=C/c1cccs1)c(C)n2C`, the binding response (% of control) was 99% (inactive). On to `CC(=O)NCCC(=O)Nc1nc(-c2ccc3c(c2)OCCO3)cs1`, for which the binding response (% of control) was 109% (inactive).

For the molecule `COc1cc(/C=C2\SC(=S)N(Nc3ncc(C(F)(F)F)cc3Cl)C2=O)cc(OC)c1OC`, the binding response (% of control) was 61% [inhibitor] (active).

Take `COc1ccc(CNC(=O)[C@@H]2CC=C[C@@H]3CCN(C4CC4)C(=O)[C@@H]32)cc1`: the binding response (% of control) was 98% (inactive).

As to `CCc1ccccc1NC(=O)c1ccc2snnc2c1`, the binding response (% of control) was 100% (inactive).

Consider `CCC(C(=O)NCc1cccnc1)n1nc(C)c2sc3ccccc3c2c1=O` (stereo unspecified), for which the binding response (% of control) is 103% (inactive). Turning to `Cc1c(C(=O)NC2CCCCC2)oc2ccccc12`, the binding response (% of control) was 108% (inactive). Turning to `COc1ccc(NC(=O)CS(=O)(=O)c2ccccc2)cc1`, the binding response (% of control) is 109% (inactive). On to `Cc1nn(-c2ccccc2)c(C)c1NC(=O)COc1ccc(Cl)cc1Cl`, for which the binding response (% of control) is 103% (inactive). For the molecule `CC(=O)Nc1ccc(N2CCOCC2)c(C(=O)Nc2cccc(C)c2)c1`, the binding response (% of control) was -1% [inhibitor] (active).

In the case of `Cc1ccc2c(C)c(C(=O)N(C)Cc3ccncn3)oc2c1C`, the binding response (% of control) is 98% (inactive). Regarding `CN(CC(=O)Nc1cccc(F)c1)CC(=O)Nc1cccc([N+](=O)[O-])c1`, the binding response (% of control) is 691% (active). Regarding `CCCNC(=O)c1ccc(Cl)c(Cl)c1`, the binding response (% of control) is 101% (inactive). `CC(C)OCCCNC(=O)C1CC(=O)N(C2CCCCCCC2)C1` (stereo unspecified): the binding response (% of control) is 100% (inactive). Regarding `CC(=O)Oc1ccc(-c2nc3c(C)cccc3c(=O)o2)cc1`, the binding response (% of control) is 106% (inactive).

Consider `CC(=O)N[C@H]1[C@H]([C@H](O)[C@H](O)CO)OC(C(=O)O)=C[C@@H]1O`, for which the binding response (% of control) was 106% (inactive). Regarding `CCOc1ccc(CC(=O)NC2CCN(Cc3ccccc3)CC2)cc1`, the binding response (% of control) was 108% (inactive). Regarding `CCCCOc1ccc(C(=O)NN2CCN(C)CC2)cc1`, the binding response (% of control) is 99% (inactive). On to `Cc1[nH]c2ccccc2c1C(=O)COC(=O)c1c(-c2ccccc2)noc1C`, for which the binding response (% of control) is 113% (inactive). Turning to `COc1ccc(CCOC(=O)CNC(=O)c2ccc(Cl)cc2Cl)cc1`, the binding response (% of control) is 86% (inactive). In the case of `c1ccc2cc(OCCN3CCCC3)ccc2c1`, the binding response (% of control) is 102% (inactive). Regarding `Cc1nc2sccn2c(=O)c1S(=O)(=O)NCCc1ccccc1`, the binding response (% of control) is 99% (inactive). Take `CCN(CC)CCOc1ccc2c(c1)C(=NNC(=O)c1ccccn1)c1cc(OCCN(CC)CC)ccc1-2`: the binding response (% of control) is 191% (active). For the molecule `Cc1onc(-c2ccccc2Cl)c1C(=O)OCC(=O)c1ccccc1`, the binding response (% of control) was -2% [inhibitor] (active).

As for `O=C(NCCCN1CCOCC1)c1cc(-c2ccc(Cl)cc2)on1`, the binding response (% of control) was 103% (inactive). Take `CCC(=C/c1sc2ccc3ccccc3c2[n+]1C)/C=C1\Sc2ccc3ccccc3c2N1C`: the binding response (% of control) was 9% [inhibitor] (active). Regarding `Cc1ccc2sc(N(CCN(C)C)C(=O)/C=C/c3cccs3)nc2c1C`, the binding response (% of control) was 151% (active). To `C#CCNC(=O)[C@H](Cc1ccc(C(=O)c2ccccc2)cc1)NC(=O)OC(C)(C)C` belongs 101% (inactive).

On to `Cc1c(NC(=O)CSc2nnnn2-c2ccc(C(=O)O)cc2)c(=O)n(-c2ccccc2)n1C`, for which the binding response (% of control) is -12% (active). With `COc1ccccc1C(=O)Nc1ccnn1C1CCN(Cc2cnn(C)c2)CC1`, the binding response (% of control) was 88% (inactive). For `Clc1cccc(Cl)c1OCCOCCNCc1ccccc1`, the binding response (% of control) was 109% (inactive).

`Cc1ccc(NC(=O)COc2ccc(-n3ccnc3)cc2)cc1Cl`: the binding response (% of control) is 153% (active). The same measure for `COc1ccc(-n2nnnc2SCC(=O)Nc2ccccc2)cc1`: 104% (inactive); for `Cc1ccccc1NC(=O)NCC1CCN(Cc2cccc(Cl)c2)CC1`: 104% (inactive); for `CC(=O)Nc1ccc(Nc2ncnc3c2nnn3Cc2ccccc2Cl)cc1`: 107% (inactive).

For the molecule `COc1ccccc1NC(=S)N1CCN(C(c2ccccc2)c2ccccc2)CC1`, the binding response (% of control) was 98% (inactive).

Consider `CC(=O)NCCc1ccc(S(=O)(=O)Nc2ccc(C)c(S(=O)(=O)N3CCOCC3)c2)cc1`, for which the binding response (% of control) is 103% (inactive). With `Cc1ccc(-c2nc(CSCC(=O)NC3CCN(Cc4ccccc4)CC3)c(C)o2)cc1`, the binding response (% of control) is 107% (inactive). For the molecule `Cc1cccc(N2CCN(C(=O)COCc3cc(-c4ccc5c(c4)OCO5)on3)CC2)c1C`, the binding response (% of control) is 100% (inactive). As to `CCN1CCN(c2ccc(S(=O)(=O)N3CCCCC3)cc2NC(=O)Cc2c(Cl)cccc2Cl)CC1`, the binding response (% of control) was 150% (active). In the case of `CCN(CC)C(=O)CC(c1ccc2c(c1)OCO2)c1c(OC)cc(OC)c2c(-c3ccccc3)cc(=O)oc12` (stereo unspecified), the binding response (% of control) was 143% (active). Turning to `Cc1[nH]c2ccccc2c1/C=N/NC(=O)CNC(=O)c1ccc2c(c1)OCO2`, the binding response (% of control) was 100% (inactive).

Consider `CC1CCC2CCCCC2N1C(=O)c1cc([N+](=O)[O-])cc([N+](=O)[O-])c1` (stereo unspecified), for which the binding response (% of control) was 97% (inactive). To `Cc1cccc(C(=O)N2CCN(S(=O)(=O)N3CCCCC3)CC2)c1` belongs 108% (inactive); to `O=C(NC1CCCC1)C(c1c(F)cccc1Cl)N(C(=O)c1csnn1)C1CC1` (stereo unspecified), 95% (inactive); to `CCOc1ccc(CNC(=O)C2CCCN(c3nnc(C)c4c(C)n(-c5ccccc5)nc34)C2)cc1` (stereo unspecified), 105% (inactive). Take `CCC(C)OC(=O)C(C)Oc1ccc(-c2ccccc2)cc1` (stereo unspecified): the binding response (% of control) was 2% [inhibitor] (active). For the molecule `Cc1ccc2c(c1)N(CC(=O)N1CCC(C)CC1)C(=O)c1cccnc1O2`, the binding response (% of control) was 103% (inactive). Consider `CC(=O)N1c2ccc(S(=O)(=O)N3CCC(C(=O)NCc4ccc(F)cc4)CC3)cc2CC1C` (stereo unspecified), for which the binding response (% of control) is 99% (inactive).

In the case of `CCc1ccc(NC(=O)Nc2ccncc2)cc1`, the binding response (% of control) is 107% (inactive).
